Results from PubChem BioAssay (NCI).
Compounds without any hit were thinned out: in the full panel of roughly 79,000, 15% have a hit. Values without a mark were called inactive. The source made the active and inactive calls. No stated cut-off is given here; in the data, active means growth inhibition above about 70%; inactive means the rest.

What was measured:
[1] = NCI Yeast Anticancer Drug Screen. Data for the rad52 strain (AID 147);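 further: 0% = growth of vehicle-treated control cultures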; settings: S. cerevisiae rad52 mutant growth inhibition, hits give high values
Summary of the method: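 Genetically altered yeast (DNA damage repair defect) treated with compound; inhibition calculated relative to vehicle.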

[2] = NCI Yeast Anticancer Drug Screen. Data for the wt1 strain (AID 149);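 further: 0% = growth of vehicle-treated wt1 cultures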; settings: S. cerevisiae wt1 strain (SPY 50644) growth inhibition, hits give high values
Summary of the method: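 Compounds are added to wt1 yeast cultures. Growth is then measured. Inhibition is expressed relative to vehicle-treated controls.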

[3] = NCI Yeast Anticancer Drug Screen. Data for the rad50EPP+ strain (AID 151);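 further: 0% = growth of vehicle-treated control cultures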; settings: S. cerevisiae rad50 mutant strain, hits give high values
Summary of the method: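 Strain rad50EPP+; compound exposure; % growth inhibition vs vehicle.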

[4] = NCI Yeast Anticancer Drug Screen. Data for the mgt1 strain (AID 153); settings: S. cerevisiae mgt1 mutant growth inhibition, hits give high values
Summary of the method: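 Read-out: yeast growth inhibition vs vehicle control. Strain mgt1, drawn from a panel altered in DNA damage repair or cell cycle control.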

[5] = NCI Yeast Anticancer Drug Screen. Data for the rad50 strain (AID 155);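 further: 0% = growth of vehicle-only cultures of the same strain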; settings: S. cerevisiae rad50 strain growth inhibition, hits give high values
Summary of the method: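 Inhibition values express reduced yeast growth in compound-treated cultures relative to vehicle-treated controls.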

[6] = NCI Yeast Anticancer Drug Screen. Data for the mec2-1 strain (AID 157); settings: S. cerevisiae mec2-1 strain, hits give high values
Summary of the method: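 Cells of the genetically defined mec2-1 yeast strain are incubated with test compound. Inhibition of growth is calculated against vehicle-treated controls.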

[7] = NCI Yeast Anticancer Drug Screen. Data for the rad14 strain (AID 159);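 further: 0% = growth of vehicle-treated control cultures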; settings: S. cerevisiae rad14 strain growth inhibition, hits give high values
Summary of the method: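 A mutant yeast strain defective in DNA damage repair is treated with compound; inhibition of its growth is scored against untreated, vehicle-exposed cultures.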

[8] = NCI Yeast Anticancer Drug Screen. Data for the sgs1 mgt1 strain (AID 161);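 further: 0% = growth of cultures given vehicle only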; settings: S. cerevisiae sgs1 mgt1 strain, hits give high values
Summary of the method: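 Genetically altered yeast, compound exposure, growth inhibition relative to vehicle.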

[9] = NCI Yeast Anticancer Drug Screen. Data for the CLN2oe strain (AID 163);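 further: 0% = growth of vehicle-only control cultures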; settings: S. cerevisiae CLN2oe strain, hits give high values
Summary of the method: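 Strain altered in cell-cycle control, incubated with compound; growth compared to solvent-treated controls.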

[10] = NCI Yeast Anticancer Drug Screen. Data for the cln2 rad14 strain (AID 165);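 further: 0% = growth equal to vehicle treated cultures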; settings: S. cerevisiae cln2 rad14 strain, hits give high values
Summary of the method: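 The screen exposed genetically defined yeast (cln2 rad14) to test compounds and scored growth inhibition relative to vehicle-treated controls.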

[11] = NCI Yeast Anticancer Drug Screen. Data for the bub3 strain (AID 167); settings: S. cerevisiae bub3 mutant strain, hits give high values
Summary of the method: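 Steps: expose the mutant yeast strain to compound; grow alongside vehicle-treated cultures; measure growth; express inhibition against the vehicle cultures.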

[12] = NCI Yeast Anticancer Drug Screen. Data for the wt2 strain (AID 169);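 further: 0% = growth of vehicle-treated yeast cultures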; settings: S. cerevisiae wt2 strain growth inhibition, hits give high values
Summary of the method: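 Steps: yeast strain treated with compound; growth recorded; inhibition calculated relative to cultures given vehicle alone.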

[13] = NCI Yeast Anticancer Drug Screen. Data for the mlh1 strain (AID 171);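 further: 0% = growth of vehicle-treated control cultures of the same strain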; settings: S. cerevisiae mlh1 strain growth inhibition, hits give high values
Summary of the method: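 Yeast screen: mutant strain plus compound, growth scored against vehicle control wells.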

[14] = NCI Yeast Anticancer Drug Screen. Data for the sgs1 strain (AID 173);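 further: 0% = growth of vehicle-only control cultures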; settings: S. cerevisiae sgs1 mutant, hits give high values
Summary of the method: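 Inhibition of yeast growth served as the measure. The mutant strain was treated with each compound, and growth was normalised to cultures receiving vehicle alone.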

[15] = NCI Yeast Anticancer Drug Screen. Data for the mlh1 rad18 strain (AID 175); settings: S. cerevisiae mlh1 rad18 strain growth inhibition, hits give high values
Summary of the method: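 Compound-treated yeast growth, normalised to vehicle controls. Strain bears defined DNA repair mutations.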

[16] = NCI Yeast Anticancer Drug Screen. Data for the rad18 strain (AID 177); settings: S. cerevisiae rad18 mutant growth inhibition, hits give high values
Summary of the method: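 Inhibition values reflect reduced yeast growth compared with vehicle-treated controls, using a strain engineered with a DNA damage repair defect.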

[17] = at 5.0 µM (retest, dose inferred, filed as 0.5)
[18] = at 50.0 µM (retest, dose inferred, filed as 5.0)

CCCCC/C(=C(\C#N)C(=O)OCC)c1ccccc1
growth inhibition ([1]; at 1.2 µM): -2% | growth inhibition ([1]; at 3.7 µM): -1% | growth inhibition ([1]; at 11.0 µM): 1% | growth inhibition ([1]; at 33.0 µM): 7% | growth inhibition ([1]; at 100.0 µM): 9% | growth inhibition ([2]; at 1.2 µM): -2% | growth inhibition ([2]; at 3.7 µM): -2% | growth inhibition ([2]; at 11.0 µM): -1% | growth inhibition ([2]; at 33.0 µM): -4% | growth inhibition ([2]; at 100.0 µM): -4% | growth inhibition ([3]; at 1.2 µM): 3% | growth inhibition ([3]; at 3.7 µM): 3% | growth inhibition ([3]; at 11.0 µM): 13% | growth inhibition ([3]; at 33.0 µM): 26% | growth inhibition ([3]; at 100.0 µM): 78% (active) | growth inhibition ([4]; at 1.2 µM): -3% | growth inhibition ([4]; at 3.7 µM): -2% | growth inhibition ([4]; at 11.0 µM): -3% | growth inhibition ([4]; at 33.0 µM): -2% | growth inhibition ([4]; at 100.0 µM): 7% | growth inhibition ([5]; at 1.2 µM): -1% | growth inhibition ([5]; at 3.7 µM): -1% | growth inhibition [5, 17]: 7% | growth inhibition ([5]; at 11.0 µM): 4% | growth inhibition ([5]; at 33.0 µM): 7% | growth inhibition [5, 18]: -4% | growth inhibition ([5]; at 50.0 µM): -7% | growth inhibition ([5]; at 100.0 µM): -6% | growth inhibition ([6]; at 1.2 µM): -7% | growth inhibition ([6]; at 3.7 µM): -5% | growth inhibition [6, 17]: -5% | growth inhibition ([6]; at 11.0 µM): -3% | growth inhibition ([6]; at 33.0 µM): 0% | growth inhibition [6, 18]: -4% | growth inhibition ([6]; at 50.0 µM): 28.4% | growth inhibition ([6]; at 100.0 µM): 6% | growth inhibition ([7]; at 1.2 µM): -1% | growth inhibition ([7]; at 3.7 µM): -2% | growth inhibition ([7]; at 11.0 µM): 1% | growth inhibition ([7]; at 33.0 µM): 8% | growth inhibition ([7]; at 100.0 µM): 5% | growth inhibition [8, 17]: -1% | growth inhibition [8, 18]: 33% | growth inhibition ([8]; at 50.0 µM): 36.5% | growth inhibition ([9]; at 1.2 µM): -2% | growth inhibition ([9]; at 3.7 µM): -5% | growth inhibition ([9]; at 11.0 µM): -5% | growth inhibition ([9]; at 33.0 µM): -4% | growth inhibition ([9]; at 100.0 µM): 4% | growth inhibition [10, 17]: -7% | growth inhibition [10, 18]: 13% | growth inhibition ([10]; at 50.0 µM): -99% | growth inhibition ([11]; at 1.2 µM): 0% | growth inhibition ([11]; at 3.7 µM): 2% | growth inhibition [11, 17]: 1% | growth inhibition ([11]; at 11.0 µM): 6% | growth inhibition ([11]; at 33.0 µM): 11% | growth inhibition [11, 18]: 7% | growth inhibition ([11]; at 50.0 µM): 52.4% | growth inhibition ([11]; at 100.0 µM): 14% | growth inhibition ([12]; at 1.2 µM): -3% | growth inhibition ([12]; at 3.7 µM): -4% | growth inhibition ([12]; at 11.0 µM): -3% | growth inhibition ([12]; at 33.0 µM): -3% | growth inhibition ([12]; at 100.0 µM): 1% | growth inhibition ([13]; at 1.2 µM): -2% | growth inhibition ([13]; at 3.7 µM): 1% | growth inhibition ([13]; at 11.0 µM): 5% | growth inhibition ([13]; at 33.0 µM): 10% | growth inhibition ([13]; at 100.0 µM): 18% | growth inhibition ([14]; at 1.2 µM): -1% | growth inhibition ([14]; at 3.7 µM): 2% | growth inhibition ([14]; at 11.0 µM): 2% | growth inhibition ([14]; at 33.0 µM): 8% | growth inhibition ([14]; at 100.0 µM): 17% | growth inhibition [15, 17]: -6% | growth inhibition [15, 18]: 64% | growth inhibition ([15]; at 50.0 µM): 44.4% | growth inhibition ([16]; at 1.2 µM): 1% | growth inhibition ([16]; at 3.7 µM): 3% | growth inhibition ([16]; at 11.0 µM): 2% | growth inhibition ([16]; at 33.0 µM): 8% | growth inhibition ([16]; at 100.0 µM): 14%
